A selection: hits, their analogues and other compounds. The true share with any hit is near 8.1%.
KB-V1 MDR tox: KB-V1 MDR subline cytotoxicity. KB-V1 MDR cells viability, CellTiter-Glo, 72 h. Potency, µM (doses to about 46.1 µM), hits mostly cytotoxic. 400,000 tested, 3.4% active. AID 1347076; note: nearly all actives have a fitted effect of over 60% in size
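In this primary screen, KB-V1 cells overexpressing P-gp are incubated with library compounds (lowest to highest concentration) for 72 h at 37 degrees C before a luminescent ATP viability read.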
ELG1 DNA repair: blocks ELG1-dependent DNA repair in HEK293T cells | HEK293T ELG1-luciferase reporter, luminescence, 16 h; DNA damage induced by 5-fluorouridine | Potency, µM (series often up to 46.1 µM), hits mostly inhibitors | 330,000 tested, 2.3% active | AID 504467; note: nearly all actives have a fitted effect of over 55% in size
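Cells (2,000 per well) received 5-fluorouridine plus test compound or DMSO and were incubated 16 hr at 37 °C, 5% CO2. Luciferase activity was read by luminescence 30 min after ONE-Glo addition; signal suppression marked inhibition of damage-induced ELG1 function.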
MCF10A rerep: inducers of DNA re-replication in MCF 10A breast cells | MCF 10A DNA re-replication, Hoechst nuclear intensity, 48 h | Potency, µM (titrated, usually from 46.1 µM), actives largely listed as activators | 350,000 tested, 2.9% active | AID 624296; note: nearly all actives have a fitted effect of over 50% in size
SW480 rerep: induces DNA re-replication in SW480 colon adenocarcinoma cells; SW480 DNA re-replication, Hoechst DNA content imaging, 48 h; 340,000 tested, 1.8% active; Potency, µM (titrated, usually from 46.1 µM), most hits filed as activators; note: nearly all actives have a fitted effect of over 55% in size
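Image-based DNA-content assay: after two days of treatment, nuclei were labelled with the DNA dye Hoechst and imaged, and hits were compounds raising the count of nuclei showing high fluorescence intensity.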
KB-3-1 cytotox: KB-3-1 parental cell cytotoxicity; AID 1347075; Potency, µM (highest dose often 46.1 µM), actives largely listed as cytotoxic; KB-3-1 viability, CellTiter-Glo ATP luminescence, 72 h; 400,000 tested, 1.4% active; note: nearly all actives have a fitted effect of over 60% in size
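Viability of parental KB-3-1 cells, measured by CellTiter-Glo luminescence, followed a 72 h incubation at 37 °C with pinned compounds in phenol-red-free DMEM containing 10% FBS.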
Hits are given with their value; n = inactive; u = inconclusive; x = not tested or not shown; [ ] = another dose, or the depositor's remark. Calls come from the whole dose curve; as a rule, active = well fitted curve in the direction sought with a large enough effect; inconclusive = small, poorly fitted or top-dose-only effect, or another doubt; inactive = no such curve, though single readings can be large; an effect the other way counts as inactive or inconclusive.

SMILES	KB-V1 MDR tox	ELG1 DNA repair	MCF10A rerep	SW480 rerep	KB-3-1 cytotox
COc1cccc(-c2ccc3ncnc(NCc4cccnc4)c3c2)c1	n	5.2µM	n	n	n
COc1ccc(-c2nc3ccccc3n3c(-c4cccc(C)c4)c4c(=O)n(C)c(=O)n(C)c4c23)cc1	n	x	x	x	n
COc1ccc2c(C)cc(Sc3nnnn3-c3ccccc3)nc2c1	u	26µM	n	n	n
O=C(c1ccc(Oc2ccc([N+](=O)[O-])cc2)cc1)N1CCCCCC1	n	u	n	n	u
Cc1ccc(C(=O)N(Cc2ccccc2)C(C)(C)C)cc1C	n	n	23.1µM	n	n
CC1CCCN(Cc2c(O)ccc3c(=O)c(-c4nc5ccccc5s4)c(N)oc23)C1 (stereo unspecified)	u	n	21µM	u	u
COc1cc(NS(=O)(=O)c2ccc(C)cc2C)cc(OC)c1OC	u	10µM	n	n	u
COc1cc(-c2cc(C(=O)N(C)Cc3ccccc3)c3ccccc3n2)cc(OC)c1OC	u	u	n	n	u
N#CCC(=O)N/N=C/c1ccc(N2N=C(c3ccccc3)CC2c2ccccc2)cc1 (stereo unspecified)	n	u	n	u	u
COc1ccc(Cl)cc1NC(=O)CSc1nc(N2CCCCC2)nc(N2CCCCC2)n1	n	n	n	n	n
CCCCCCCCOC(=O)C1=C(C)Nc2nnnn2C1c1cccs1 (stereo unspecified)	15µM	u	u	n	u
COc1ccc(C2=Nn3c(nnc3-c3ccco3)SC2)cc1OC	u	u	n[0.0737 µM]	n	n
COc1cc(/C=N/NC(N)=O)c(Br)cc1OCC(=O)Nc1ccccc1C	n	n	u	n	n
CCC(C)[C@H](NC(=O)Nc1ccc2c(c1)OCCO2)C(=O)O (stereo partly specified)	n	u	u	18.4µM	n
CN(C(=O)c1ccc(NC(=O)Cc2cccc(NC(=O)C3CCCN(C(=O)C4CC4)C3)c2)cc1)C1CC1 (stereo unspecified)	n	x	u	n	n
COc1ccc(C(=O)/C=C/c2cc(C(=O)O)cc3c2OCOC3)c(O)c1	n	u	18.4µM	n	n
O=C(O)COc1ccc(NC(=O)c2ccc(NC(=O)c3ccco3)cc2)cc1	n	n	n	n	n
COc1cc(OC)cc(-c2c(-c3cccs3)c3cc(-c4ccc5[nH]ccc5c4)ccc3n2C)c1	n	n	n	n	n
NC(=O)C1CCN(C(=O)Nc2ccccc2)CC1	x	n	n	n	x
Clc1ccc(-c2noc(CSc3nnc(-c4ccncc4)n3-c3ccccc3)n2)cc1	2.6µM	16µM	u	u	n
COc1ccc(NC(=O)CC2C(=O)N(C)C(=S)N2Cc2ccc3c(c2)OCO3)cc1 (stereo unspecified)	15µM	n	n	u	n
Cc1cccc(NC(=O)c2cc(NC(=O)C3CC=CCC3C(=O)O)ccc2N2CCOCC2)c1 (stereo unspecified)	n	n	n	n	n
CCN(CC)S(=O)(=O)c1cccc(NC(=O)C(=O)c2c(-c3ccccc3)cc3ccccn23)c1	3.26µM	16.4µM	n	n	n
Cn1c(-c2ccc(C=O)s2)nc2c3ccccc3c3ccccc3c21	u	u	10µM	u	u
CCCCC(=O)NC(c1ccc(C(C)C)cc1)c1ccc2cccnc2c1O (stereo unspecified)	n	u	18µM	u	u
SMILES	KB-V1 MDR tox	ELG1 DNA repair	MCF10A rerep	SW480 rerep	KB-3-1 cytotox
COc1ccc(-c2noc(CC(=O)Nc3ccc(F)cc3F)n2)cc1	n	x	x	x	n
COc1cc(/C=N/N=C(/N)c2nonc2N)cc(Br)c1OCc1ccccc1C	n	n	13µM	n	n
COc1ccc(N2CCCC2=O)cc1S(=O)(=O)N1CCOCC1	n	x	x	x	n
OCCCNc1c2ccccc2nc2ccccc12	u	u	n	u	8.2µM
O=C(Cc1ccc(F)cc1)Nc1nc(-c2ccc(F)c(F)c2)cs1	n	n	n	n	u
CCCn1cc(S(=O)(=O)c2ccc(C)cc2)c(=O)c2cc(OC)ccc21	n	n	n	n	n
CCCCn1c(-c2csc(CC)c2)n[nH]c1=S	n	n	n	n	n

Source: PubChem
